Screens: PubChem BioAssay, National Center for Advancing Translational Sciences (NCATS)
Shown are actives, neighbours in structure and some others; about 3.7% of the full set was active somewhere.
B2AR arrestin = beta2AR (human) beta-arrestin recruitment activity | AID 492947 | 330,000 compounds, 0.02% hits | beta-arrestin recruitment to beta2AR, cell-based reporter | Potency, µM (doses to about 46.1 µM), inactives show at the top dose activation, most hits filed as activators | P07550;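 further: potency means the concentration at half of the fitted maximal effect; 0% = DMSO controls and full agonism = EC100 isoproterenol or metaproterenol; nearly all actives have a fitted effect of over 65% in size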
Target sequence (P07550 whole entry, looked up): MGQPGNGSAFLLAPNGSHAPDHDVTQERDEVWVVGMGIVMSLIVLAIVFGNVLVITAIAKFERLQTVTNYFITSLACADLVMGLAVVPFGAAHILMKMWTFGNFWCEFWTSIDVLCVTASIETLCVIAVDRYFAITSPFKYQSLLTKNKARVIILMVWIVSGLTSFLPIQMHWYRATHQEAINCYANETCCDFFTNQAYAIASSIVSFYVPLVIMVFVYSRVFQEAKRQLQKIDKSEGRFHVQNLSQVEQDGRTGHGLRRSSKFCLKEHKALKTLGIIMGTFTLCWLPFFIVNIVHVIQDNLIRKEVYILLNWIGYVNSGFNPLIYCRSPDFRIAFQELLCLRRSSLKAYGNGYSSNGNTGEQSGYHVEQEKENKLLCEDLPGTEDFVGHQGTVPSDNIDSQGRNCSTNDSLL
DRD3 antagonist = D3 dopamine receptor (human) antagonism | P35462 | D3R cells, DiscoveRx beta-arrestin luminescence, antagonist mode; active compounds read low | max response, negative = inhibition, % | 360,000 compounds, 2.5% hits; in the data active means max response below about -50%; inconclusive means no clear call, values can overlap the other calls; further: on the % scale 0 is the no-effect control and ±100 the full control effect
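Cells plated overnight at 1500 cells/well, then exposed to library compounds with dopamine controls for 90 minutes at 37 degrees C. DiscoveRx reagent added for 30–60 minutes at room temperature; luminescence read, quantitative HTS format.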
PTHR1 ag = agonists of human PTHR1 parathyroid hormone receptor; Potency, µM (titrated, usually from 115 µM), for the others: at the top dose activation, hits mostly activators; Q03431; HEK293 GP2 PTHR1 cells, GloSensor cAMP luminescence, 1 h; 410,000 compounds, 0.075% hits; further: potency means the concentration at half of the fitted maximal effect; nearly all actives have a fitted effect of over 55% in size
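HEK-293-derived GP2 cells expressing PTHR1 and a GloSensor cAMP reporter, 3,000/well, plated overnight, given luciferin plus IBMX (each 0.5 mM as added) for 1 h at 37 °C, then compound for 1 h at 37 °C. Luminescence was read after 15 min at room temperature.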
D3 ag = activates the human D3 dopamine receptor. D3R DiscoveRx beta-arrestin cells, luminescence, 90 min. max activation, %. P35462. 410,000 compounds, 0.58% hits; in the data active means max activation above about 30%; further: 0% is about no effect
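Agonist mode: compounds and dopamine controls were applied to plated cells for 90 min at 37 degrees C after an overnight attachment at 1500 cells/well. Luminescent read-out followed 30 - 60 minutes at room temperature with DiscoveRx detection reagent.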
RGS4 inh = inhibitors of human regulator of G protein signaling 4 | Transcreener GDP fluorescence polarization, RGS4-accelerated GTP hydrolysis | Potency, µM (highest dose often 114 µM), inactives show top-dose activity change, negative = inhibition, most hits filed as inhibitors | P49798 | 390,000 compounds, 0.039% hits | AID 504845; further: potency means the concentration at half of the fitted maximal effect; on the % scale 0 is the no-effect control and ±100 the full control effect; nearly all actives have a fitted effect of over 75% in size
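MLSMR compounds (23 nl, pin-transferred) preincubated 10 min at room temperature with a 500nM (2x) first reagent, then RGS4 at 900nM (2x) plus Transcreener GDP mix added; fluorescence polarization (620/688 nm) read before and after 90 min at 30 °C.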
BRCA1 expr act = BRCA1 expression activation. MCF7-BRCA1-FFLuc reporter, luminescence, 48 h; response scale: scaled: vehicle 0%, 10 µM genistein 100%. Potency, µM (series often up to 46.1 µM), for inactives: at the top dose activation, usual class: activators. 380,000 compounds, 1.1% hits; further: potency means the concentration at half of the fitted maximal effect; nearly all actives have a fitted effect of over 80% in size
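Quantitative HTS in MCF7 cells stably reporting BRCA1 expression via firefly luciferase. Compound treatment lasts 48 h at 37 °C in phenol-red free MEM. Activation is expressed relative to genistein at 10 microM and DMSO.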
* = called active by the depositor; i = inactive; ? = inconclusive; . = not tested or not shown; ! = not confirmed by another sample; [ ] = dose if it differs, or a comment. Unless noted, the call rests on the fitted dose curve; in most records, active means well fitted curve in the direction sought with a large enough effect; inconclusive means small, poorly fitted or top-dose-only effect, or another doubt; inactive means no such curve, though single readings can be large; an effect the other way counts as inactive or inconclusive.

SMILES | B2AR arrestin | DRD3 antagonist | PTHR1 ag | D3 ag | RGS4 inh | BRCA1 expr act
CC1=Nc2cc(C(=O)NCc3ccccc3Cl)ccc2Sc2c(C)ccc(C)c21 | . | . | i | -5 | 16% | -67%
O=C(N/N=C/c1cc2c(cc1Br)OCO2)c1cc2ccccc2o1 | 1% | -107* | -6% | -29 | -11% | ?
CC(=O)N(c1ccccc1C)C1CCCC1 | 0% | 0 | i | 1 | 0% | -3%
CC1CN(CCOCCSc2ccc(Cl)cc2)CC(C)O1 (stereo not given) | 0% | -64* | i | -7 | -2% | 15%
CNC(=O)N(O)C1N(/N=C/c2ccc(SC)cc2)C(=S)SC1(C)C (stereo not given) | -1% | -9 | i | 3 | 18% | 5%
CSc1ccc2c(c1)C(N1CCN(C)CC1)Cc1ccccc1S2 (stereo not given) | 0% | -84* | -20% | -81 | ? | 11%
O=C(Nc1ccccc1)O[C@@H]1C[C@H]2CCC(=O)N3CC[C@@H](C1)[C@@H]23 | -1% | . | . | . | . | .
N/C(Cc1cccc2ccccc12)=N\OC(=O)Cc1cccs1 | 0% | -10 | i | 5 | -19% | ?
COc1cc(OC)c(OC)cc1CN1CCc2ccccc2C1 | 0% | ? | i | -26 | 5% | 8%
O=C(Nc1ccccc1Cl)c1ccccc1Cl | 0% | 36 | -6%[57.5 µM] | 18 | -24% | 44%
CCCn1cnc2c(c1=O)c1nc3ccccc3nc1n2CCc1ccccc1 | 0% | -53* | -13%[57.5 µM] | 19 | -11% | 15%
CCC(C)c1ccc(NC(=O)C2CC3CCC2C3)cc1 (stereo not given) | . | -5 | -10% | -6 | 5% | 7.1µM*
COCCn1c(-c2ccc(OC)cc2)cnc1SCC(=O)Nc1cc(C)on1 | 0% | -70* | -6%[57.5 µM] | -8 | 3% | -4%
COc1ccc(NC(=O)CN2CCN(c3ccccc3F)CC2)cc1 | -2% | -87* | i | -11 | -26% | 3%
Cc1cc(C)n(CCCNCC(O)c2ccccc2)n1 (stereo not given) | 0% | -64*! | -17% | -27 | 4% | -20%
COc1cc(OC)c(N(C)S(=O)(=O)c2cccc(C(=O)OCC(=O)c3c[nH]c4ccccc34)c2)cc1Cl | 1% | 14 | -20% | 33* | 20% | -66%
Cc1ccc(C)c(S(=O)(=O)Nc2cc(SCC(=O)O)c(O)c3ccccc23)c1 | -1% | ? | i | -8 | ? | -75%
CN1C(=O)c2ccc(NC(=O)CCS(=O)(=O)c3ccccc3)cc2C1=O | 0% | 11 | i | 1 | -1% | -9%
NC(=O)C1c2ccccc2Oc2ccccc21 | 0% | 4 | i | 7 | -10% | -6%
Clc1ccc(-c2ccc(CNCc3ccccn3)o2)cc1 | 0% | -69* | -33% | -22 | -33% | ?
O=C(N/N=C/c1c[nH]c2ccccc12)c1cccs1 | 0% | -20 | -1% | -12 | 2% | 32%
Cc1ccc(NC(=O)N2CCCC(c3ccccc3)C2)cc1 (stereo not given) | 0% | 13 | -7% | 34* | 20% | 77%
CCNC(=O)C1(C)CCCN(CC(=O)c2ccccc2OC)C1 (stereo not given) | . | -23 | 5% | -9 | . | 3%
O=C(C[C@H]1C/C=C\C[C@H](Cc2ccc(F)cc2)C(=O)O[C@@H](c2ccccc2)CNC1=O)N[C@H](CO)Cc1ccccc1 | 0% | 20 | -7% | 43* | 1% | -4%
Cc1ccc(C(=O)OCC(=O)N2CCCCCC2)c(O)c1 | 1% | -2 | -18% | 1 | 15% | 13µM*
CSc1nnc(NC(=O)c2nc(S(=O)(=O)Cc3ccccc3F)ncc2Cl)s1 | 0% | 0 | -22% | -25 | -46% | -50%
CCCCn1c(N)c(N(CCOC)C(=O)c2ccc(F)c(S(=O)(=O)N3CCOCC3)c2)c(=O)[nH]c1=O | 0% | 0 | -16% | 1 | 3% | 5%
